# Screens from PubChem.
# TRPV1 PAM = potentiators of human vanilloid receptor 1 (TRPV1). TRPV1-expressing cells, Fluo-8 calcium influx, capsaicin EC20 potentiation. potentiation, % at 8.33 µM. 320,000 compounds, 0.02% hits; in the data active means potentiation above about 80%; inconclusive means between about 30% and that limit; further: 0% is about no effect
# Target sequence (Q8NER1 whole entry, looked up): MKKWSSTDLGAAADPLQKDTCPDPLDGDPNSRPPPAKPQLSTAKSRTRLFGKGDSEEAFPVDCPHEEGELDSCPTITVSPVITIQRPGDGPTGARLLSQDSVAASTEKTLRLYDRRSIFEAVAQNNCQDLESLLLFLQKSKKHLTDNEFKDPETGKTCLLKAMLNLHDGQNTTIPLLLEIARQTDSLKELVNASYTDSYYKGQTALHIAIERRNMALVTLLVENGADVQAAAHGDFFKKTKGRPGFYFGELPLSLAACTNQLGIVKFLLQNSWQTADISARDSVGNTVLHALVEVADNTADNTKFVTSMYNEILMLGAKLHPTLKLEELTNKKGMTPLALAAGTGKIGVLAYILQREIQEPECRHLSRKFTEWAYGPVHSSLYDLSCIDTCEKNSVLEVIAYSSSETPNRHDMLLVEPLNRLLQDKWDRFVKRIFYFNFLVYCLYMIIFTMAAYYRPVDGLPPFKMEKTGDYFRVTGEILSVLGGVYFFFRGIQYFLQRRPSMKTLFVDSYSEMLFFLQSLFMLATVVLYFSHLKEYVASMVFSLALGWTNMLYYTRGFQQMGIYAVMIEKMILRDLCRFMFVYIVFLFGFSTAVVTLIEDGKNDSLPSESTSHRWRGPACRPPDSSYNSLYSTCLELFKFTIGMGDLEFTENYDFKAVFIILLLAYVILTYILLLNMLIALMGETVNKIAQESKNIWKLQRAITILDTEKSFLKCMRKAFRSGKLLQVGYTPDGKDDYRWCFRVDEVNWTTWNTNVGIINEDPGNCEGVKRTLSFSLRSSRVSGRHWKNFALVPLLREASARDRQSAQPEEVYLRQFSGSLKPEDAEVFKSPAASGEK
#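 Cells expressing TRPV1 were dye-loaded with Fluo-8 and read kinetically: 10 s baseline, 3 min after compound (agonist portion), then 2 min after EC20 capsaicin (allosteric enhancer portion). Calcium-bound dye fluorescence at 480/520 nm.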
# D1 agonist = activates the human D1 dopamine receptor; AID 504660; activation, % at 2 µM; 360,000 compounds, 1% hits; P21728; HEK293 T-REx D1 cells, calcium flux, agonist mode; in the data active means activation above about 30%; further: 0% is about no effect
#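 Tetracycline-induced HEK293 TREx D1 cells, force-coupled to calcium signalling, were dye-loaded with a no-wash calcium kit. Compound was pin-added after a 10 s baseline. Fluorescence was read kinetically at 1 cycle/s for 180 s, with calcium rises flagged as agonism.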
# TRPV1 ag = activates the human vanilloid receptor TRPV1. AID 540275. TRPV1-expressing cells, Fluo-8 calcium influx, agonist mode. Q8NER1. activation, % at 8.33 µM. 320,000 compounds, 0.19% hits; in the data active means activation above about 80%; inconclusive means between about 30% and that limit; further: 0% is about no effect
#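 TRPV1-expressing cells were cultured overnight at 35.5C and loaded with Fluo-8 calcium dye for 40 to 90 min at room temperature. After a 10 s baseline, compound was added and calcium influx was read kinetically for 3 min (ex 480/em 520 nm).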
# D1 antagonist = human D1 dopamine receptor antagonism | HEK293 TREx D1 cells, calcium flux, dopamine EC80; hits give low values | activity change, negative = inhibition, % at 10 µM | 360,000 compounds, 3.2% hits; in the data active means activity change below about -30%; further: on the % scale 0 is the no-effect control and ±100 the full control effect
#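 After overnight tetracycline induction at 30 C, force-coupled D1 HEK293 cells took up a no-wash calcium dye at room temperature. Compounds were added and monitored 180 s, and the response to EC80 dopamine was then recorded.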
# D1 potentiator = human D1 dopamine receptor positive modulation; P21728; HEK293 TREx D1 cells, calcium flux, dopamine EC20 potentiation; potentiation, % at 10 µM; 360,000 compounds, 0.036% hits; AID 504651; in the data active means potentiation above about 30%; further: 0% is about no effect
# The depositor's hits bear a star; ? = inconclusive; . = no result shown; ! = not confirmed by another sample. This is a sample that favours compounds with a hit; in the whole collection about 4.2% have one here.
SMILES,TRPV1 PAM,D1 agonist,TRPV1 ag,D1 antagonist,D1 potentiator
O=C(NCc1cccs1)c1ccc2c(c1)sc1nc(-c3ccccc3)cn12,.,0.8,.,-8.8,-0.1
CC(=O)N1CCc2nc3sc(C(=O)c4ccc(F)cc4)c(N)c3c(C(F)(F)F)c2C1,.,61.2*,.,7.1,0.6
Cc1ccc2c(c1)N(Cc1cccc(F)c1)C(=O)C(C)O2 (stereo not given),-26.4,8.5,?,8.3,-0.1
O=C(CSCc1ccccc1F)NCc1ccc(F)cc1,-16.8,2.3,?,-34.8*,0.4
CSc1ncc2c(n1)-c1ccccc1N(Cc1ccc(Cl)cc1)S2(=O)=O,.,0.0,.,16.9,0.3
CN(c1ccccc1)S(=O)(=O)c1cccc(NC(=O)Cn2cnc3ccccc3c2=O)c1,81.8*,3.0,-8.0,-4.8,-0.3
CCc1cccc(C)c1NC(=O)C1CC(=O)N(C2CCCC2)C1 (stereo not given),6.5,2.0,-0.6,-46.1*,0.5
CN1CCN(S(=O)(=O)c2ccc(NC(=O)c3csc4ccccc34)cc2)CC1,-1.0,2.5,-2.7,-44.7*,-12.1
Cn1nc(C(=O)NCc2cccc(Cl)c2)c2c1-c1ccccc1SC2,.,-1.0,.,2.3,-0.6
Cc1ccc(Cn2ccsc2=NC(=O)COC(=O)C(C)C)cc1,25.1,0.4,1.4,-48.2*,-0.8
Cc1ccc(Cn2c(SCc3ccc(C(=O)NC4CCCC4)cc3)nc3ccncc32)cc1,.,8.3,.,-37.2*,-4.8
Nc1nc2c(s1)CC(c1ccccc1)CC2 (stereo not given),1.5,5.2,10.2,-30.3*,-2.9
COC1=CC(=Cc2c(N)n3nc(CC(=O)N4CCOCC4)sc3nc2=O)C=C(OC)C1=O,?,190.7*,-4.8,0.0,1.5
COc1ccc(-c2nn3c(-c4ccccc4)nnc3s2)cc1,-11.5,0.6,1.3,-30.6*,-1.8
O=C(Nc1ccc(F)cc1)c1ccc(-n2cnc3cccnc32)cc1,.,5.6,.,12.4,-0.4
Cc1ccc(NC(=O)C2CCCN(c3nnc(C)c4c(C)n(-c5ccccc5)nc34)C2)cc1Cl (stereo not given),.,0.6,.,12.2,1.6
COc1ccc(C(=O)N2CCC(c3nc(-c4ccc(S(=O)(=O)N5CCCC5)cc4)no3)CC2)cc1,.,2.6,.,-13.2,2.4
CC(C)NC(=O)CC(=O)Nc1ccc2nc3n(c(=O)c2c1)CCCCC3,.,1.0,.,-10.5,2.4
O=S(=O)(Nc1cccnc1)c1ccc(Cl)c(C(F)(F)F)c1,20.0,1.1,0.8,-37.7*,-7.3
O=C(NCc1ccccc1)c1nc(S(=O)(=O)Cc2ccccc2)ncc1Cl,-13.6,0.5,1.7,-41.1*,-6.0
O=C(Nc1ccncc1)c1cn(-c2ccccc2)nc1-c1cccs1,22.5,16.6,-5.4,-49.3*,-24.4
O=C(CNC(=O)c1ccc(Cl)cc1Cl)OCc1ccccc1,-23.7,-0.4,21.7,-31.9*,-4.5
CCOc1ccc2nc(N3CCCC(C(=O)Nc4ccc(Br)c(C)c4)C3)sc2c1 (stereo not given),.,-0.4,.,-15.5,-3.0
Oc1c(C=C2N=c3ccccc3=N2)sc(=S)n1-c1ccccc1,-2.0,7.9,-0.4,-2.7,-5.8
Cc1c(C(=O)NCc2ccccc2CN2CCCC2)oc2ccc(F)cc12,-2.8,5.5,7.9,-32.5*,.
SMILES,TRPV1 PAM,D1 agonist,TRPV1 ag,D1 antagonist,D1 potentiator
O=c1[nH]c(=O)n(Cc2ccccc2)c2nc(-c3ccc(C(F)(F)F)cc3)n(CCO)c12,21.5,10.3,0.0,-30.9*,1.2
Cc1cc(N2CCN(C)CC2)nc2ccc(NC(=O)c3ccccc3F)cc12,5.2,0.4,-0.6,-41.8*!,-3.5
CCn1nnnc1SCC(=O)NCc1ccco1,-5.8,0.2,2.2,-12.9,-5.1
Cc1sc2ncnc(NC3CCN(Cc4ccccc4)CC3)c2c1C,-22.3,7.9,18.2,-53.1*,-16.5
O=C1CCN(Cc2ccccc2)CCN1[C@H](CO)Cc1ccccc1,-14.0,0.4,2.4,7.8,-3.6
Cc1ccccc1-n1sc2cc(F)ccc2c1=O,-14.4,31.6*,22.0,2.1,0.2
CC(C)(C)OC(=O)NCc1nnc(-c2cc3ccccc3[nH]2)o1,.,5.4,.,-29.7,-3.1
Cc1ccc(-n2ncc3c(NCCC4=CCCCC4)ncnc32)cc1C,.,-3.1,.,-24.0,-1.4
CCCOc1ccc(N2C(=O)CC(NCc3cccs3)C2=O)cc1 (stereo not given),-1.3,-0.9,0.0,-3.2,-2.6
Cc1ccc(-c2onc(C)c2C)cc1S(=O)(=O)NCc1ccc(N(C)C)cc1,.,3.9,.,-31.8*,-5.2
Cc1cccc(C)c1NC(=O)CNC(=O)Cc1c[nH]c2ccccc12,?,1.4,-2.2,-9.5,-0.4
Clc1ccccc1-c1nnc(SCc2nc(-c3ccccc3)no2)n1-c1ccccc1,.,5.5,.,2.9,-3.7
Cc1ccc(OCC(=O)Nc2ccc3oc(=O)ccc3c2)c(C)c1,-12.0,2.9,28.1,-55.5*,-6.5
Cc1ccc(OCc2cc(C(=O)NCc3cn4ccccc4n3)no2)cc1C,-14.6,15.9,?,-20.4,0.8
CC(Oc1ccc(F)cc1)C(=O)Nc1cc(-c2ccc(F)c(F)c2)no1 (stereo not given),.,110.8*,.,-41.3*,-1.2
Cc1ccc(CNC(=O)COCc2cc(-c3cccs3)on2)cc1,.,-0.4,.,6.1,-0.7
COc1ccc(C(=O)NC2CCCc3c2cnn3-c2cccc(C)c2C)o1 (stereo not given),9.6,3.3,5.2,-18.7,-4.5
COc1ccc(-n2ncc3c(=O)n(CC(C)=O)cnc32)cc1,-12.0,2.4,2.5,-33.7*,-3.7
Cc1ccc(CNC(=O)CN2C(=O)C3CCCCN3c3ccc(C(=O)N(C)C)cc32)cc1 (stereo not given),.,2.7,.,-12.8,-5.5
CCOC(=O)c1ccc(NC(=O)N2CCc3ccccc3C2)cc1,-5.7,12.7,?,-38.7*,-1.9
NC(N)=Nc1nc(C2COc3ccccc3O2)cs1 (stereo not given),-0.2,10.4,2.3,-30.6*,-9.2
CCOC(=O)CCc1cc(F)c(S(=O)(=O)N2CCN(S(=O)(=O)c3ccc4c(c3)OCCO4)CC2)cc1F,.,2.6,.,12.8,-3.0
Cn1nnnc1SCC(=O)NC(=O)Cc1ccccc1,-9.5,0.8,3.8,-44.0*,0.8
CCCN1C=CC(=C/C=C(\C#N)C(=O)OCC)C=C1,-12.2,33.5*,?,-6.8,0.1
O=[N+]([O-])c1ccc2nc(-c3ccccc3[N+](=O)[O-])[nH]c2c1,-19.3,10.1,28.2,-39.4*,-9.1
COc1ccc(OC)c(C(=O)NC(CC(N)=O)c2ccc(NCCOc3ccccc3)c([N+](=O)[O-])c2)c1 (stereo not given),-4.9,0.8,-2.2,-2.2,-1.5
CCOC(=O)c1c(C)[nH]c(C)c1C(=O)COC(=O)c1cc(OC)c(OC)cc1OC,0.9,2.5,-3.3,-31.7*,-8.2
COc1ccccc1COCC(O)CNCCc1ccc(C(F)(F)F)cc1 (stereo not given),-12.5,49.6*,22.4,-25.4,-2.2
CC(=O)Nc1cccc(NC(=O)CSc2ccc(-c3sc(-c4ccccc4)nc3C)nn2)c1,.,4.5,.,3.0,-4.5
CCC(Oc1ccccc1)C(=O)Nc1cc(-c2ccccc2F)nn1-c1ccccc1 (stereo not given),.,13.3,.,0.7,-1.4
